WT yeast gro inh: growth inhibition of WT strain, primary screen, mitochondrial fusion inhibitor project, WT and mutant strains, chemical genetic; inhibition, % at 10 µM; mitochondrial fusion phenotypic screen; 190,000 tested, 2.1% active; in the data active = inhibition above about 58%; tested in S. cerevisiae
Insulin prom inh: inhibitors of insulin promoter-driven GFP, primary screen, imaging, TRM-6 cells (human fetal islet line), eGFP reporter, cell count. reporter expression induced with tamoxifen. inhibition, % at 2 µM. 130,000 tested, 0.9% active. AID 1273, 2008;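 active = inhibition above the mean plus 3 SD, with well images judged a real hit on visual review, cut at about 60% in these data, passing the limit was not always enough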
Insulin prom up: insulin promoter activators in MIN6 cells, imaging, high-content screening, mouse beta cells | z-score at 5 µM | MIN6 insulin promoter-GFP reporter; hits give high values | 190,000 tested, 0.3% active;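 active = z-score above 3 at 5 µM with at least 500 cells counted in the well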
Lmaj promast: Leishmania major promastigote growth inhibition, primary screen. Leishmania major promastigotes, resazurin fluorescence viability. AID 1063, 2008. 200,000 tested, 9% active. inhibition, % at 10 µM; in the data active = inhibition above about 50%;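 note: promastigotes grown with compound for 44 hours at 28 °C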
Autophagy mod: autophagy modulators in MEF cells, primary screen, imaging, high-content, MEF GFP-LC3. 190,000 tested, 0.98% active. MEF GFP-LC3 puncta imaging; test concentration mostly 10 µM. calls only at 10 µM (by protocol);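 active = percentage of spot-positive cells more than 3 SD above its plate mean, without a fluorescence outlier flag or 80% toxicity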;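 note: spot-positive cell cutoff set from DMSO-treated cells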
Starred values were filed as active, the others as inactive; i = inactive; / = no result given; + = active, no number. A selection: hits, their analogues and other compounds. The true share with any hit is near 11%.

SMILES	WT yeast gro inh	Insulin prom inh	Insulin prom up	Lmaj promast	Autophagy mod
CCOC(=O)Cc1c(C)nc2c(-c3cccc(Br)c3)c[nH]n2c1=O	3.5	-181.5	0.42	-6.4	i
COC(=O)N/N=C/c1ccc(OS(=O)(=O)c2ccc(C)cc2)c(OC)c1	-6.6	/	0.3	19.6	i
COc1cc(Nc2c3c(nc4ccccc24)CCCC3)cc(OC)c1OC	-3.7	46.7	0.31	66.4*	i
COc1ccc(S(=O)(=O)Nc2ccc(S(=O)(=O)Nc3ccc(F)cc3)cc2)cc1C	5.4	7.7	/	8.0	i
Cc1nn(-c2ccc(F)cc2)c(C)c1CN1CCN(CCc2ccccc2)C(CCO)C1 (stereo not drawn)	-0.3	/	-0.79	79.2*	i
C=CCn1c(SCc2nc3sc(C(=O)O)c(C)c3c(=O)[nH]2)nnc1-c1ccccc1	8.4	/	0.47	-8.2	+
COc1ccc(/C=C2\C(=O)N(c3c(Cl)cc(Cl)cc3Cl)N=C2NC(=O)c2cccc([N+](=O)[O-])c2)cc1	-16.7	/	-0.19	-4.8	i
O=C(NCC(O)c1ccc([N+](=O)[O-])cc1)c1cccc(S(=O)(=O)N2CCCC2)c1 (stereo not drawn)	-0.5	/	1.63	-2.3	i
O=C(N/N=C/c1cc([N+](=O)[O-])c(N2CCOCC2)cc1N1CCOCC1)c1cccnc1	0.8	68.8*	-1.42	4.5	i
O=C(CS(=O)(=O)Cc1ccccc1)Nc1ccc(S(=O)(=O)N2CCCCCC2)cc1	-2.6	30.8	-0.52	51.9*	i
CCn1c(SCC(=O)N2CCC(C(N)=O)(N3CCCCC3)CC2)nnc1-c1ccccc1	-0.6	27.8	2.05	-6.4	i
CC1CCN(C(=O)C(C)c2ccc([N+](=O)[O-])cc2)CC1 (stereo not drawn)	-11.3	/	-0.37	0.7	i
COCCCNC(=S)N1CCN(S(C)(=O)=O)CC1	-13.2	-40.0	0.07	-6.3	i
CCOc1ccc(/C=C2\SC(=O)N(CCNC(=O)C3COc4ccccc4O3)C2=O)cc1OC (stereo not drawn)	9.0	18.9	0.4	70.9*	i
CCCCCOc1ccc(CSCCNC(=S)Nc2ccccc2)cc1	68.3*	-11.8	1.03	53.0*	i
Cc1nc2ccccc2c(=O)n1/N=C/c1cn(-c2ccccc2)nc1-c1cccs1	25.0	63.6	-1.04	56.4*	i
Cc1ccc(NC(=S)NCCC(c2ccccc2)c2ccccc2)c(C)c1	65.1*	-4.3	-0.72	65.8*	i
CCCCCCCn1c(=N)n(CC(O)c2ccco2)c2ccccc21 (stereo not drawn)	42.5	/	-3.06	81.8*	i
O=C1CCC(/C=C/c2ccccc2)=NN1Cc1ccccc1	9.2	31.7	-0.46	-4.7	i
Cc1cccc(OCCCC(=O)Nc2ccc(Br)cc2)c1	8.9	3.6	-0.23	-1.4	i
CC(C)C1Nc2c(O)cc(Cl)c([N+](=O)[O-])c2C2C=CCC21 (stereo not drawn)	82.7*	42.9	-0.3	-4.5	i
COc1cc(-c2cc(C(=O)Nc3ccc(S(=O)(=O)NCc4ccco4)cc3)c3ccccc3n2)cc(OC)c1OC	-22.7	-3.9	-0.96	75.8*	+
O=C(COC(=O)CNC(=O)c1ccco1)NCc1ccc(F)cc1	-6.1	15.4	0.73	-9.4	i
Cc1ccccc1Nc1c(-c2ccccn2)nc2c(C)cccn12	79.4	/	-0.47	36.9	i
CCOc1ccc(C2C(C(=O)c3ccc(C)o3)=C(O)C(=O)N2CCCN(CC)CC)cc1 (stereo not drawn)	/	/	-0.3	/	/
SMILES	WT yeast gro inh	Insulin prom inh	Insulin prom up	Lmaj promast	Autophagy mod
CN1CCN(S(=O)(=O)c2ccc(N3CCN(C(c4ccccc4)c4ccccc4)CC3)nc2)CC1	69.2*	-42.1	0.54	100.0*	i
CC(C)NCC#CCOc1ccc(Cl)cc1	17.8	/	0.72	6.4	i
Clc1ccc2nc(N3CCNCC3)nc(-c3ccccc3)c2c1	1.5	-172.7	-0.53	100.5*	i
O=C(CC(C(=O)N1CCc2ccccc21)n1ccnc1)N1CCc2ccccc2C1 (stereo not drawn)	0.1	46.1	-0.12	100.3*	i
COc1ccc(N(C(=O)CNC(=O)c2cccs2)C(C(=O)NC2CCCC2)c2cccnc2)cc1 (stereo not drawn)	-8.1	/	0.09	-6.6	i
COc1ccc(CCNC(=O)c2cc(-c3cc(Cl)ccc3O)n[nH]2)cc1OC	/	/	-1.16	/	/
COCCN(C(=S)Nc1cc(C)ccc1C)C(C)c1cccnc1 (stereo not drawn)	-5.1	-28.9	-0.04	95.3*	i
Cc1nc(N2CCc3ccccc32)[nH]c(=O)c1CCC(C)C	/	42.9	/	14.2	i
Cc1cc(C)nc(N/N=C/C2=C(N3CCOCC3)C(=C/c3ccccc3)/CC2)n1	32.7	-50.0	-0.73	13.2	i
CCCN(CCC)S(=O)(=O)c1ccc(C(=O)NCc2ccc3c(c2)OCO3)cc1	-11.7	/	-0.18	-6.2	i
CCOc1ccc(C(=O)NCC2OCCc3ccccc32)cc1 (stereo not drawn)	25.7	-47.6	/	-3.6	i
Cc1cc(C)nc(/N=C(\N)Nc2ccc(-c3ccccc3)cc2)n1	6.7	/	-4.68	97.5*	i
CCOc1ccccc1OCCN1CCC(Cc2ccccc2)CC1	9.3	-19.2	-1.09	99.2*	i
CCS(=O)(=O)CCSc1nc2c(cc1C#N)CCCC2	60.6*	-95.5	-0.02	14.2	i
COC(=O)c1[nH]c2c(c1C)C(=O)CC(c1cccs1)C2 (stereo not drawn)	3.7	-206.7	-2.11	19.6	+
OC(COc1ccc2c(c1)OCO2)CN1CCCC1 (stereo not drawn)	-9.1	/	-0.34	1.6	i
CC(CC(=O)c1cccs1)CC(=O)c1cccs1	-12.8	/	0.73	-6.8	i
Cc1cc(SCC(=O)NN)c2cc(Br)ccc2n1	/	/	0.59	/	/
O=C(c1cccs1)C1CCCN(Cc2nc(Cc3ccccc3F)no2)C1 (stereo not drawn)	-2.0	/	-0.94	78.4*	i
C=CCc1cc(C)ccc1OCCn1ccnc1	8.3	-43.8	0.89	3.7	i
COc1cc(C)c(NC(=S)NCCCN2CCOCC2)cc1OC	-3.6	/	-0.56	-1.2	i
CC(=O)N1N=C(c2cccc([N+](=O)[O-])c2)OC1c1ccc(Br)cc1 (stereo not drawn)	/	/	-0.09	/	/
CCCCN1C(=O)/C(=C/C=C2\N(C)c3ccccc3C2(C)C)SC1=S	34.8	/	/	18.2	+
O=C(CSc1nn(-c2ccccc2)c(=S)s1)NC(=O)NCc1ccco1	7.9	-50.0	0.79	4.8	i
COc1ccc(C)cc1NC(=S)NC12CN3CN(CN(C3)C1)C2	1.6	38.9	1.67	-3.9	i
CCOC(=O)c1ccc(N2CCCCC2)c(NS(=O)(=O)c2cccc(C(F)(F)F)c2)c1	/	/	-1.12	/	/
O=C(CNC(=O)c1ccccc1)N/N=C/c1ccc([N+](=O)[O-])o1	-12.7	-89.7	-0.37	99.3*	i

Source: PubChem BioAssay
